# In PubChem BioAssay (Tox21):
# “And” between values parts separate entries of the source, which are not always exact repeats. Equal entries are not always repeated. Records with an inconclusive call do not appear. The source made the active and inactive calls. The call rests on the fitted dose curve; in most records, active means well fitted cell-killing curve with a large enough effect in the repeat runs; inconclusive means weak or mixed curves, or effect the other way; inactive means flat fitted curve, though single readings scatter.
# Assay: qHTS RealTime-Glo MT Cell Viability Assay in HEK293 cells - 40 hour (AID 1224874); further: nearly all actives have a fitted effect of over 50% in size
# Conditions: RealTime-Glo luminescence; max response: stronger effect = lower value
# Description: U.S. Tox21 Program National Center for Advancing Translational Sciences [NCATS] NIH Chemical Genomics Center [NCGC] U.S. Environmental Protection Agency [EPA] National Institutes of Environmental Health Sciences [NIEHS] National Toxicology Program [NTP] U.S. Food and Drug Administration [FDA] Tox21 Assay Overview: Measure of cell viability is critical in the cell-base assay. Analysis of cell viability is necessary for the characterization of cell responses to cytotoxic drugs and environmental stress. A RealTime-Glo MT Cell Viability Assay to monitor cell viability in real time of continues cell culture during 40 hours of compound treatment was used to screen Tox21 10K library compounds in Hek293 cells. The RealTime-Glo MT Cell Viability Assay is a nonlytic, homogeneous, bioluminescent method to measure cell viability in real time using a simple, plate-based method. The assay involves adding NanoLuc luciferase and a cell-permeant prosubstrate to cells in culture. Viable cells reduce the proprietary prosubstrate to generate a substrate for NanoLuc luciferase. This substrate diffuses from cells into the surrounding culture medium, where it is rapidly used by the NanoLuc Enzyme to produce a luminescent signal. The signal correlates with the number of viable cells, making the assay well suited for cytotoxicity studies.
# Tox21 Assay Protocol Summary: The mixture of Hek293 cell suspension and reagents were dispensed at 600cells/6 ul/well in 1536-well tissue culture treated black solid bottom plates using a Multidrop dispenser. After the assay plates were incubated at a 37 C/5% CO2 incubator for 5 hours, 23 nL of compounds dissolved in DMSO, positive and negative controls was transferred to the assay plate by a pintool work station. The plates were incubated at 37 C for 40 hours. The luminescence intensity were measured at 0h, 8h, 16h, 24h, 32h and 40h time points using ViewLux plate reader during compound treatment.
# On the % scale 0 is the no-effect control and ±100 the full control effect; potency means the concentration at half of the fitted maximal effect.
Structure (SMILES),Potency,max response
CC(=O)[O][Sn]([c]1ccccc1)([c]1ccccc1)[c]1ccccc1,0.0347 µM (active),–
CCN(CC)CCc1c[nH]c2ccccc12,–,6.8% (inactive)
CC(=O)[O-].CC(=O)[O-].[Co+2],–,8.26% (inactive)
CCCCc1ccccc1,–,-16% (inactive)
CN1CCc2cc3c(cc2C1O)OCO3 (stereo not given),–,1.96% (inactive)
CC(C)C(Nc1ccc(C(F)(F)F)cc1Cl)C(=O)OC(C#N)c1cccc(Oc2ccccc2)c1 (stereo not given),–,-20.4% (inactive)
CCOP(=O)(OCC)Oc1nc(Cl)c(Cl)cc1Cl,–,-5.34% (inactive)
CC(C)[C@@H](Nc1ccc(C(F)(F)F)cc1Cl)C(=O)OC(C#N)c1cccc(Oc2ccccc2)c1 (stereo not given in full),–,-6.7% (inactive)
ClC1=C(Cl)[C@]2(Cl)[C@@H]3[C@H]4C[C@H]([C@@H]5O[C@H]45)[C@@H]3[C@@]1(Cl)C2(Cl)Cl,–,3.07% (inactive)
Nc1ccccc1-c1ccccc1,–,-12.7% (inactive)
CCN1CCC2(CC1)COc1cc3c(cc12)N(C(=O)c1ccc(-c2ccc(-c4nnc(C)o4)cc2C)cc1)CC3,11.3 µM (active),–
O=C1C(Cl)=C(Cl)C(=O)C(Cl)=C1Cl,21.8 µM (active) and 21.9 µM (active),–
CCCCC(CC)COC(=O)c1ccccc1C(=O)OCC(CC)CCCC (stereo not given),–,1.87% (inactive)
COC(=O)c1ccccc1S(=O)(=O)NC(=O)Nc1nc(C)nc(OC)n1,–,0.753% (inactive)
ClC1=C(Cl)[C@]2(Cl)[C@H]3[C@H]([C@@H]4C=C[C@H]3C4)[C@@]1(Cl)C2(Cl)Cl,48.9 µM (active) and 43.6 µM (active),–
c1csc(-c2ccc(-c3cccs3)s2)c1,–,-2.2% (inactive)
COc1cnc(OC)n2nc(NS(=O)(=O)c3c(OCC(F)F)cccc3C(F)(F)F)nc12,–,16.5% (inactive)
COP(=O)(OC)Oc1ccc([N+](=O)[O-])cc1,–,-20.5% (inactive)
O=C(N[C@@H]1N=C(c2ccccc2F)c2cccc3c2N(CC3)C1=O)c1cc2ccccc2[nH]1,–,-2.71% (inactive)
CC(C)NCC(O)c1ccccc1Cl (stereo not given),–,1.74% (inactive)

Structure (SMILES),Potency,max response
Clc1c(Cl)c(Cl)c(Cl)c(Cl)c1Cl,–,8.77% (inactive)
CCn1cc[n+](C)c1 (tested in a mixture with another compound),–,-0.353% (inactive)
Cc1ccc([N+](=O)[O-])[c]2c1[O][Hg]2,3.01 µM (active),–
CC(=O)O.CC(=O)O.CC(=O)O.CC(=O)O.CC(=O)O.CC(=O)O.CC(=O)O.O.O.[Cr].[Cr].[Cr],–,2.64% (inactive)
O.O.O.O.O.O.O=S(=O)([O-])[O-].[Ni+2],–,-26.5% (inactive)
O=[N+]([O-])c1cc(C(F)(F)F)c(Cl)c([N+](=O)[O-])c1Nc1ncc(C(F)(F)F)cc1Cl,1.55 µM (active),–
[Cl-].[Cl-].[Cl-].[Yb+3],–,28.3% (inactive)
c1ccc(N=NNc2ccccc2)cc1,–,-3.75% (inactive)
O=[N+]([O-])c1ccccc1-c1ccccc1,–,4.62% (inactive)
Clc1cc(Cl)c(-c2cc(Cl)c(Cl)cc2Cl)cc1Cl,–,1.25% (inactive)
COc1ccc2c(c1OC)C(=O)O[C@@H]2[C@H]1c2cc3c(cc2CCN1C)OCO3,–,1.56% (inactive)
CC(C)C(Br)C(=O)NC(N)=O (stereo not given),–,7.13% (inactive)
C#CCO,–,3.5% (inactive)
CC1CN1 (stereo not given),–,6.11% (inactive)
Cc1ccc(C)c2ccccc12,–,-14.8% (inactive)
CCC(C)Nc1c([N+](=O)[O-])cc(C(C)(C)C)cc1[N+](=O)[O-] (stereo not given),–,-8.53% (inactive)
CCCN,–,-0.242% (inactive)
CNC(=O)/C=C(\C)OP(=O)(OC)OC,–,6.16% (inactive)
CSC(C)(C)/C=N/O,–,2.63% (inactive)
Cc1ccn2nc(S(=O)(=O)Nc3c(F)cccc3F)nc2n1,–,12.5% (inactive)
